Measured values from PubChem BioAssay (NCI).
About 83,000 compounds went through this panel and 20% of them were active in at least one assay; those are over-represented in the sample as a whole.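 In brief: 96-well plates, 48 h treatment, single concentration, percent growth endpoint.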 Unmarked numbers belong to inactive results. Activity calls are given as the source filed them. Rule for the calls: active = growth percent below 10; inactive = the rest.

Tests used:
Assay in all cases: NCI-60 one-dose screen, 48 h (100 = growth as untreated, 0 = no growth, -100 = all killed)
Settings in all cases: 10 µM unless noted
NCI-H23 lung = test system: NCI-H23 lung
NCI-H322M lung = test system: NCI-H322M lung
HOP-62 NSCLC = test system: HOP-62 NSCLC
NCI-H460 lung = test system: NCI-H460 lung
HOP-92 NSCLC = test system: HOP-92 NSCLC
NCI-H522 lung = test system: NCI-H522 lung
A549/ATCC NSCLC = test system: A549/ATCC NSCLC
786-0 renal = test system: 786-0 renal
COLO 205 colon = test system: COLO 205 colon
DU-145 prostate = test system: DU-145 prostate
K-562 leukemia = test system: K-562 leukemia
MALME-3M melanoma = test system: MALME-3M melanoma
MDA-MB-231 breast = test system: MDA-MB-231 breast
RXF 393 renal = test system: RXF 393 renal
SF-268 CNS = test system: SF-268 CNS
SF-295 CNS = test system: SF-295 CNS
SF-539 CNS = test system: SF-539 CNS
UACC-257 melanoma = test system: UACC-257 melanoma
M14 melanoma = test system: M14 melanoma

CS(=O)(=O)OCC(COS(C)(=O)=O)C(c1ccccc1)c1ccccc1
growth (NCI-H23 lung): 96.9%
growth (NCI-H322M lung): 97.9%
growth (HOP-62 NSCLC): 91.2%
growth (NCI-H460 lung): 110%
growth (HOP-92 NSCLC): 85.2%
growth (NCI-H522 lung): 95.4%
growth (A549/ATCC NSCLC): 92.3%
growth (786-0 renal): 99.4%
growth (COLO 205 colon): 124%
growth (DU-145 prostate): 129%
growth (K-562 leukemia): 101%
growth (MALME-3M melanoma): 99.7%
growth (MDA-MB-231 breast): 96.5%
growth (RXF 393 renal): 97.4%
growth (SF-268 CNS): 109%
growth (SF-295 CNS): 97.2%
growth (SF-539 CNS): 118%
growth (UACC-257 melanoma): 111%
growth (M14 melanoma): 106%

Nc1nc(-c2cc3c(cc2Cl)NC(=O)/C3=C/c2ccccc2)cs1
growth (NCI-H23 lung): 56.5%
growth (NCI-H322M lung): 70.1%
growth (HOP-62 NSCLC): 78.6%
growth (NCI-H460 lung): 56.8%
growth (HOP-92 NSCLC): 81.2%
growth (NCI-H522 lung): 27.5%
growth (A549/ATCC NSCLC): 61.5%
growth (786-0 renal): 83.9%
growth (COLO 205 colon): 81.3%
growth (DU-145 prostate): 51.6%
growth (K-562 leukemia): 3.89% (active)
growth (MALME-3M melanoma): 97.1%
growth (MDA-MB-231 breast): 37.3%
growth (RXF 393 renal): 63.3%
growth (SF-268 CNS): 52.1%
growth (SF-295 CNS): 70%
growth (SF-539 CNS): 81.5%
growth (UACC-257 melanoma): 80.1%
growth (M14 melanoma): 60.6%

CCN(CC)CCN1C(=O)c2c(c3c4ccccc4[nH]c3c3[nH]c4ccccc4c23)C1=O
growth (NCI-H23 lung): 85.6%
growth (NCI-H322M lung): 66.6%
growth (HOP-62 NSCLC): 64.7%
growth (NCI-H460 lung): 69%
growth (HOP-92 NSCLC): 86.4%
growth (NCI-H522 lung): 69.4%
growth (A549/ATCC NSCLC): 82.2%
growth (786-0 renal): 83.6%
growth (COLO 205 colon): 75.8%
growth (DU-145 prostate): 105%
growth (K-562 leukemia): 17.8%
growth (MALME-3M melanoma): 86.1%
growth (MDA-MB-231 breast): 83.8%
growth (RXF 393 renal): 83.6%
growth (SF-268 CNS): 87.3%
growth (SF-295 CNS): 84.7%
growth (SF-539 CNS): 88.8%
growth (UACC-257 melanoma): 105%
growth (M14 melanoma): 79.5%

NS(=O)(=O)c1ccc(Nc2nc(O)c(/C=C3\C=Nc4ccccc43)s2)cc1
growth (NCI-H23 lung): 92%
growth (NCI-H322M lung): 90.7%
growth (HOP-62 NSCLC): 97.5%
growth (NCI-H460 lung): 98.6%
growth (HOP-92 NSCLC): 114%
growth (NCI-H522 lung): 92%
growth (A549/ATCC NSCLC): 90.4%
growth (786-0 renal): 106%
growth (COLO 205 colon): 122%
growth (DU-145 prostate): 110%
growth (K-562 leukemia): 101%
growth (MALME-3M melanoma): 92.7%
growth (MDA-MB-231 breast): 87.9%
growth (RXF 393 renal): 111%
growth (SF-268 CNS): 106%
growth (SF-295 CNS): 102%
growth (SF-539 CNS): 98.1%
growth (UACC-257 melanoma): 88.7%
growth (M14 melanoma): 103%

CNCCCOc1c(Br)cc(CCNC(=O)/C(Cc2cc(Br)c(OC)c(Br)c2)=N/O)cc1Br
growth (NCI-H23 lung): -20.9% (active)
growth (HOP-62 NSCLC): -7.84% (active)
growth (NCI-H460 lung): -44.7% (active)
growth (HOP-92 NSCLC): -6.24% (active)
growth (NCI-H522 lung): -64% (active)
growth (A549/ATCC NSCLC): -16.7% (active)
growth (786-0 renal): -80.8% (active)
growth (COLO 205 colon): -72% (active)
growth (DU-145 prostate): -5.03% (active)
growth (K-562 leukemia): -51.2% (active)
growth (MALME-3M melanoma): -78% (active)
growth (MDA-MB-231 breast): -69.8% (active)
growth (RXF 393 renal): -5.85% (active)
growth (SF-268 CNS): 4.43% (active)
growth (SF-295 CNS): -65.5% (active)
growth (SF-539 CNS): -73.9% (active)
growth (UACC-257 melanoma): -45.3% (active)
growth (M14 melanoma): -76.7% (active)

O=S(c1ccccc1)c1ccc2nnnn2n1 (stereo not drawn)
growth (NCI-H23 lung): 100%
growth (NCI-H322M lung): 98.7%
growth (HOP-62 NSCLC): 108%
growth (NCI-H460 lung): 103%
growth (HOP-92 NSCLC): 101%
growth (NCI-H522 lung): -17.6% (active)
growth (A549/ATCC NSCLC): 99.9%
growth (786-0 renal): 104%
growth (COLO 205 colon): 98%
growth (DU-145 prostate): 105%
growth (K-562 leukemia): -9.22% (active)
growth (MALME-3M melanoma): 103%
growth (MDA-MB-231 breast): 104%
growth (RXF 393 renal): 117%
growth (SF-268 CNS): 97.1%
growth (SF-295 CNS): 102%
growth (SF-539 CNS): 102%
growth (UACC-257 melanoma): 99.6%
growth (M14 melanoma): 99%

Nc1ncnc2c1c(-c1ccc(Oc3ccccc3)cc1)nn2C[C@H]1SSC[C@@H]1O
growth (NCI-H23 lung): 53.2%
growth (NCI-H322M lung): 46.9%
growth (HOP-62 NSCLC): 49.7%
growth (NCI-H522 lung): -3.56% (active)
growth (A549/ATCC NSCLC): 31%
growth (786-0 renal): 66.2%
growth (COLO 205 colon): 6.71% (active)
growth (DU-145 prostate): 48%
growth (K-562 leukemia): 5.41% (active)
growth (MALME-3M melanoma): -48.4% (active)
growth (MDA-MB-231 breast): 61.4%
growth (RXF 393 renal): 28.7%
growth (SF-268 CNS): 43.4%
growth (SF-295 CNS): 48.4%
growth (SF-539 CNS): 38%
growth (UACC-257 melanoma): 9.88% (active)
growth (M14 melanoma): -90% (active)

CCN(CC)CCNc1ccc([N+](=O)[O-])c2sc3cc(Cl)ccc3c(=O)c12
growth (NCI-H23 lung): 63.5%
growth (NCI-H322M lung): 53.9%
growth (HOP-62 NSCLC): 57.7%
growth (NCI-H460 lung): -17.8% (active)
growth (HOP-92 NSCLC): 47.5%
growth (NCI-H522 lung): 49.4%
growth (786-0 renal): -80.3% (active)
growth (COLO 205 colon): 60.1%
growth (DU-145 prostate): 50.2%
growth (K-562 leukemia): 1.93% (active)
growth (MALME-3M melanoma): -9.6% (active)
growth (MDA-MB-231 breast): 22.6%
growth (RXF 393 renal): -39.3% (active)
growth (SF-268 CNS): 52.4%
growth (SF-295 CNS): 43.9%
growth (SF-539 CNS): 34.5%
growth (UACC-257 melanoma): 71.5%
growth (M14 melanoma): 79.4%
